ABHD5-PLIN5 inh: blocks binding of human ABHD5 to perilipin-5 | Split G. princeps luciferase complementation, luminescence, 4 h | inhibition, % at 4 µM | 0.78% of 360,000 active | AID 602281;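 active = inhibition above the mean inhibition across every tested compound plus 3 SD, cut at about 22% in these data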;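 note: 0% = DMSO only wells and the 100% control is not disclosed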
PRMT1 inh: PRMT1 (human) inhibition, primary screen. Q99873. recombinant PRMT1, activity-based probe fluorescence polarization. inhibition, % at 2.79 µM. 1.3% of 370,000 active. AID 652257;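 active = inhibition above about 21% made by adding two undisclosed values, limit read from the data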
Target sequence (Q99873 whole entry, looked up): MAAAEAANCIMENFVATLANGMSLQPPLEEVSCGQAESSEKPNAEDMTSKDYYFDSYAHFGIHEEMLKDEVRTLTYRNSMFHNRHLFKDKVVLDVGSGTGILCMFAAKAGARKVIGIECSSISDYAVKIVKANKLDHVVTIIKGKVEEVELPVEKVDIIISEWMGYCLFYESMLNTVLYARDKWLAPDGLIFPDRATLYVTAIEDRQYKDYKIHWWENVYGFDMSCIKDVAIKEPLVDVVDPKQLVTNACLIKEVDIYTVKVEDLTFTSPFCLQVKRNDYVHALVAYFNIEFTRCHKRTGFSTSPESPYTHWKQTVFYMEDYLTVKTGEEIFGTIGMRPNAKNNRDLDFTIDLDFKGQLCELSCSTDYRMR
MBD2 DNA inh: blocks human MBD2 binding to methylated DNA; Q9UBB5; TR-FRET, MBD2 binding to methylated oligonucleotide; inhibition, % at 4.4 µM; 0.31% of 370,000 active; in the data active = inhibition above about 13%
LEDGF integ inh: blocks HIV-1 LEDGF/p75-dependent DNA integration; TR-FRET IN-LEDGF/p75 DNA integration, Eu/Cy5; inhibition, % at 3.7 µM; 0.64% of 370,000 active; AID 743269;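 active = inhibition above the screen-wide mean plus 3 SD, cut at about 13% in these data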;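 note: signal is the Cy5 over europium emission ratio at 671 and 618 nm; 0% = plate median of compound wells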
rCAG binder: r(CAG) repeat RNA binding; TO-PRO-1 dye displacement fluorescence; inhibition, % at 3 µM; 1.3% of 370,000 active;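 active = inhibition above the plate cutoff, the mean of all test compounds on that plate plus 3 SD, cut at about 35% in these data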;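 note: 0% = DMSO alone and 100% = 100 µM mitoxantrone as full dye displacement; higher means more dye released from RNA so lower well fluorescence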
UHRF1 binding: human UHRF1 methylated DNA binding inhibitors. Q96T88. UHRF1 binding to methylated oligo, TR-FRET. inhibition, % at 4.4 µM. 0.75% of 370,000 active. AID 687016; in the data active = inhibition above about 21%;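 note: UHRF1 SRA domain binding a hemimethylated CpG hairpin DNA probe; 0% = median of test compound wells and 100% = reference inhibitor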
The depositor's hits bear a star; . = no result shown. Sampled rows, rich in hits. Any-hit rate of the full collection: about 4.1%.

SMILES	ABHD5-PLIN5 inh	PRMT1 inh	MBD2 DNA inh	LEDGF integ inh	rCAG binder	UHRF1 binding
CC1CCN(C2=NC(=O)/C(=C/c3ccccc3F)S2)CC1	8.7	2.3	0.2	2.1	-3.6	-0.1
CC(=O)C1(C(=O)N2CCOCC2)CC(c2ccccc2C(F)(F)F)=NO1 (configuration not stated)	.	1.0	-1.5	0.1	2.0	-1.2
CCOC(=O)C1=CCN(S(=O)(=O)c2ccc(Br)cc2)C1c1ccc(Br)cc1 (configuration not stated)	.	-1.6	4.0	-0.6	3.9	-1.1
Cn1c2ccccc2c2ncn(Cc3ccco3)c(=O)c21	13.3	6.3	1.9	-0.1	-0.4	-0.3
COc1ccc(C)cc1NC(=O)NC1CCN(Cc2ccccc2)CC1	6.6	2.2	1.1	-0.3	1.3	3.3
CN1C(c2ccccc2)CC2CN(c3ccccc3)C(=O)C21 (configuration not stated)	.	-2.9	0.5	1.4	3.5	-2.3
CCN(CC)S(=O)(=O)c1cc(C(=O)Nc2ccccc2[N+](=O)[O-])ccc1Cl	-8.5	0.1	6.1	0.1	0.9	21.6*
COc1ccc(N2C3=C(CC4=C2CC(C)(C)CC4=O)C(=O)CC(C)(C)C3)cc1	9.6	22.8*	-2.4	0.0	-1.3	-3.6
COc1ccc(-n2c(SCC(=O)Nc3ccc4cn[nH]c4c3)nnc2-c2ccccc2)cc1	.	0.2	-1.1	1.1	11.5	-3.2
COc1cc(C(=S)N2CCOCC2)ccc1OC(=O)c1cccc(C)c1	-2.3	18.9	5.1	-2.5	-3.4	24.2*
CCOC(=O)c1cc(NC(=O)Cc2ccc(S(=O)(=O)N3CCOCC3)s2)cc(C(=O)OCC)c1	4.0	-1.4	9.0	1.7	14.9	25.7*
CCN(CCn1cccn1)C(=O)c1cc(COc2ccccc2SC)on1	3.5	1.0	2.2	-1.6	-1.6	35.0*
CC1=NN(c2ccc(S(=O)(=O)O)cc2C)C(=O)C1	-15.9	9.4	-6.1	0.8	1.5	-5.3
CCN(CC)c1ccc(C(=O)O)cc1	-2.9	-1.1	-6.7	1.3	-3.3	-3.9
CCCC/C=C1\CCc2c([nH]c3ccccc23)C1=O	-6.3	1.6	0.0	-0.3	4.4	23.6*
CC1OC(OC2C(Oc3c(-c4ccc(O)cc4)oc4cc(O)cc(O)c4c3=O)OC(COC3O[C@@H](C)[C@H](O)[C@@H](O)C3O)C(O)C2O)C(O)C(O)C1O (some centres not stated)	0.2	-2.4	-5.3	-1.1	-1.1	2.6
CC(C)(C)S(=O)N1C[C@@H]2CC(=O)C=C2[C@H]1CCO (some centres not stated)	.	4.4	2.1	-1.3	1.7	16.3
COC(=O)C1=C(C)N(C)C(=NCc2ccccc2C(F)(F)F)NC1c1ccc(F)cc1 (configuration not stated)	.	3.0	1.6	0.7	5.5	0.2
CCCN(C)C1CN(Cc2cn(CCCOC)nn2)S(=O)(=O)C1 (configuration not stated)	-1.0	22.6*	10.1	-3.9	1.3	12.3
CCOC(=O)C1=C(COC(=O)C2(C)CC2(Cl)Cl)NC(=O)NC1c1ccccc1 (configuration not stated)	-1.1	0.2	-6.6	-0.7	-4.4	29.3*
Cc1ccc(NC(=O)CSc2nnc(CSc3nc(C)cc(C)n3)n2Cc2ccco2)c(C)c1	1.8	-2.1	-6.2	0.1	-11.1	-1.5
CC(=O)N(Cc1ccc(F)cc1)C1=C(NCCc2ccccc2)C(=O)c2ccccc2C1=O	-1.6	2.7	0.6	22.6*	-0.3	2.1
COC(=O)C1CCC(=S)N1C(=O)c1ccccc1 (configuration not stated)	-16.0	11.4	-3.2	-0.6	5.8	26.8*
O=C(c1nc2ccccn2c1CNCCCn1cccn1)N1CCCC1	-3.4	3.5	7.4	1.6	0.7	24.3*
C=CCN1[C@@H](CC(C)C)COc2cc(F)ccc2S1(=O)=O	.	-1.1	4.0	-3.9	2.1	1.7
CCC(C)N(Cc1ccc(OC)cc1OC)S(=O)(=O)c1cc(Br)ccc1Br (configuration not stated)	.	-1.6	-3.1	-4.5	6.5	-0.3
C=CCn1c(SCC(=O)Nc2ccccc2OCC)nnc1-c1ccc(C(C)(C)C)cc1	.	0.9	2.3	0.8	0.3	0.6
Cc1ccc(S(=O)(=O)N(CC(=O)NN=C2CCN(C)CC2)c2ccc(C(C)C)cc2)cc1	-4.1	-1.6	2.0	0.2	-0.9	33.7*
